Measurements reported in article PMC4552634, “A New Set of Chemical Starting Points with Plasmodium falciparum Transmission-Blocking Potential for Antimalarial Drug Discovery” (PLoS ONE, 2015).
The campaign covered roughly 13,000 compounds. About 3,200 (25%) showed an effect of 50% or more. The list shows a part of the results.

Each compound was assayed on P. falciparum stage V gametocytes. Settings: 48 h, 5 µM; inhibitor.
Set-up: BacTiter-Glo ATP luminescence viability of purified stage V gametocytes in 384-well plates, per cent inhibition versus DMSO

Compared with `c1ccc(COc2ccc(Nc3ncnc4ccc(-c5ccc(CN6CCSCC6)o5)cc34)cc2)cc1` [TCMDC-138242], `CC(Cc1ccc(OCc2ccccc2)cc1)Nc1nc2ccccc2c(=O)[nH]1` (stereo not shown) [TCMDC-131532] is lower in “% Inhibition” value: 13.7% for the first, -11.7% for the second.

Going from `Cc1ccc(C)c(NC(=O)Nc2ccc(Nc3nc(C)cc(N4CCOCC4)n3)cc2)c1` [TCMDC-124751] to `COc1ccc(Nc2cc(C)nc(Nc3ccc(NC(C)=O)cc3)n2)cc1` [TCMDC-124979], the “% Inhibition” value falls from 3.565% to -41.12%.

Going from `CC(=O)N/N=C/[C@H](CCc1ccccc1)NC(=O)[C@H](CC(C)C)NC(=O)c1cccc(OCCN2CCOCC2)c1` [TCMDC-135972] to `CC(C)CNCc1cccc(-c2cccc(CNCCCN3CCN(C)CC3)c2)c1` [TCMDC-140483], the “% Inhibition” value rises from 30.82% to 101.9%.

Going from `CCCCNC(=O)C1CCCN(C(=O)c2ccc(O)c(-c3ccc(Cl)c(Cl)c3)c2)C1` (stereo not shown) [TCMDC-140887] to `CCCNC(=O)Nc1cc2cc(-c3ccc(CN4CCCC4)cc3)ccc2n2c(C)nnc12` [TCMDC-136718], the “% Inhibition” value rises from -1.062% to 108.6%.

Compared with `CS(=O)(=O)NCCCNCc1cccc(-c2csc(-c3nc4ccccc4[nH]3)c2)c1` [TCMDC-133089], `Cc1cccc2[nH]c(-c3ccc(-c4cccc(CNCCCN5CCCC5=O)c4)cc3)nc12` [TCMDC-132758] is higher in “% Inhibition” value: -10.78% for the first, 19.9% for the second.

First: COc1ccc2nc(C)cc(Nc3ccc(Oc4ccc(Br)c5ccccc45)c(Cl)c3)c2c1 [TCMDC-124238]
Second: COc1ccc(O)c(C(=O)c2cc(C#N)c(=O)n(-c3ccc(Oc4ccccc4)cc3)c2)c1 [TCMDC-123628]
The “% Inhibition” value of the first is higher: 12.09% for the first, -33.17% for the second.

First: Cc1ccc(CN2CCCN(Cc3cccc(NC(=O)c4ccc(-c5ccccc5)cc4)c3)CC2)cc1C [TCMDC-141851]
Second: CN1CCN(CCCNCc2cccc(-c3ccc(CNCCc4ccccc4)cc3)c2)CC1 [TCMDC-140643]
The “% Inhibition” value of the first is lower: -43.17% for the first, 103.5% for the second.

Compared with `O=C(/C=C/c1ccc([N+](=O)[O-])cc1)N1CCC(NS(=O)(=O)c2ccc(Br)cc2)CC1` [TCMDC-139442], `CCCc1ccc(S(=O)(=O)NC2CCN(c3ccnc(Nc4ccc(F)cc4)n3)C2)cc1` (stereo not shown) [TCMDC-133598] is lower in “% Inhibition” value: 11.64% for the first, 2.344% for the second.

First: COc1ccc(C(=O)CCc2ccc(O)cc2)cc1 [TCMDC-124290]
Second: COC(=O)c1ccc(CC(C)NCC(O)c2ccccc2Cl)cc1 (stereo not shown) [TCMDC-131422]
The “% Inhibition” value of the first is lower: -50.17% for the first, 7.207% for the second.

Going from `CC(C)CNCc1cccc(-c2cccc(CNc3ccc4ncccc4c3)c2)c1` [TCMDC-140718] to `Cc1ncccc1C(=O)Nc1ccc(-c2cccc(-c3nc4c(C)cccc4[nH]3)c2)cc1` [TCMDC-136862], the “% Inhibition” value falls from 9.838% to -37.31%.

Going from `O=C(NCCN1CCC(c2ccncc2)CC1)c1ccc(Nc2nccc(Nc3ccc(Oc4ccccc4)cc3)n2)cc1` [TCMDC-138610] to `COc1ccc(NC(=O)Nc2ccc(C)c(-c3ccc(C(=O)Nc4ccncc4)cc3)c2)cc1` [TCMDC-133705], the “% Inhibition” value rises from -43.68% to 11.61%.

First: O=C(c1ccc2ccccc2n1)N1CCCc2cc(Br)ccc21 [TCMDC-134838]
Second: COc1ccc(Nc2nccc(N3CCC(NC(=O)c4cccc(C#N)c4)C3)n2)cc1 (stereo not shown) [TCMDC-133609]
The “% Inhibition” value of the first is higher: -4.614% for the first, -14.42% for the second.

Compared with `Cc1ccc(C(=O)Nc2ccc(C)c(OC3CCN(CCC(C)C)C3)c2)cc1` (stereo not shown) [TCMDC-133981], `Cc1ccc2c(C3=CCN(CCCCC4(C)C(=O)Nc5c(F)cccc54)CC3)c(C)[nH]c2c1` (stereo not shown) [TCMDC-141005] is higher in “% Inhibition” value: -13.13% for the first, 12.05% for the second.

First: CCOC(=O)c1ccc(NC(=O)Nc2ccc(-c3ccc(-c4nc5ccccc5[nH]4)cc3)cc2)cc1 [TCMDC-133265]
Second: Cc1cccc2[nH]c(-c3cccc(-c4ccc(NC(=O)c5cccnc5)cc4)c3)nc12 [TCMDC-136929]
The “% Inhibition” value of the first is higher: -0.3523% for the first, -10.6% for the second.

Compared with `CCN(CC)CCCn1c(N)c(-c2nc3ccccc3[nH]2)c2nc(C#N)c(C#N)nc21` [TCMDC-123680], `CN(C)CCCn1c(N)c(-c2nc3ccccc3[nH]2)c2nc(C#N)c(C#N)nc21` [TCMDC-123729] is lower in “% Inhibition” value: 117% for the first, 113.1% for the second.

Compared with `CN(C)CCn1c(N)c(-c2nc3ccccc3s2)c2nc(C#N)c(C#N)nc21` [TCMDC-124439], `N#Cc1c(N)n(CCc2ccc(F)cc2)c2nc3ccccc3nc12` [TCMDC-125779] is higher in “% Inhibition” value: -7.276% for the first, 44.22% for the second.

First: COc1ccc(COc2c(OC)cc(Cc3cnc(N)nc3N)cc2OC)cc1 [TCMDC-138619]
Second: COc1cc(Cc2cnc(N)nc2N)cc(OC)c1OCCNC(=O)[C@@H](N)CCC(=O)O [TCMDC-137685]
The “% Inhibition” value of the first is higher: 7.542% for the first, -2.761% for the second.

Going from `NC1=NC(c2ccccc2)(c2ccccc2)C(=O)N1CCCCc1ccccn1` [TCMDC-132209] to `CC(CCc1ccc(OCc2ccccc2)cc1)NCC(O)c1ccccc1` (stereo not shown) [TCMDC-131472], the “% Inhibition” value rises from -31.55% to 8.257%.

Going from `CCCCn1c(C(C)Oc2ccc(Cl)cc2Cl)nc2cc(S(N)(=O)=O)ccc21` (stereo not shown) [TCMDC-125564] to `Cc1nc(NCCCn2ccnc2)cc(-c2cncc(-c3ccc(OC(F)(F)F)cc3)c2)n1` [TCMDC-125423], the “% Inhibition” value rises from 8.97% to 9.398%.

Going from `CC(Cc1ccc(OCCCCOc2ccccc2)cc1)NCCc1ccccc1Cl` (stereo not shown) [TCMDC-140019] to `COc1cccc(CCNC(C)Cc2ccc(OCCCCOc3ccccc3)cc2)c1` (stereo not shown) [TCMDC-140020], the “% Inhibition” value rises from 97.11% to 127.9%.

Compared with `CC(Cc1ccc(OCCCCOc2ccccc2)cc1)NCCc1ccc(Oc2ccccc2)cc1` (stereo not shown) [TCMDC-140021], `CN(C)CCOc1cc(NC(=O)Nc2ccc(Oc3ccccc3)cc2)ccc1I` [TCMDC-139113] is lower in “% Inhibition” value: 88.65% for the first, -27.54% for the second.

First: COc1ccccc1CCCON1C(N)=NC(N)=NC1(C)C [TCMDC-131723]
Second: CCCCOc1c(CCC)cc(Cc2cnc(N)nc2N)cc1CCC [TCMDC-137692]
The “% Inhibition” value of the first is higher: 17.71% for the first, -41.23% for the second.

First: Cc1cccc2[nH]c(-c3cccc(-c4cccc(NC(=O)c5cnccc5C(F)(F)F)c4)c3)nc12 [TCMDC-137118]
Second: Cc1cccc2[nH]c(-c3cccc(-c4ccc(NC(=O)c5cnccc5C(F)(F)F)cc4)c3)nc12 [TCMDC-137119]
The “% Inhibition” value of the first is lower: 53.02% for the first, 66.25% for the second.

Going from `Cc1cccc2[nH]c(-c3cccc(-c4cccc(NC(=O)c5cccnc5)c4)c3)nc12` [TCMDC-136927] to `Cc1cccc2[nH]c(-c3ccc(-c4cccc(NC(=O)c5cnccc5C(F)(F)F)c4)cc3)nc12` [TCMDC-137117], the “% Inhibition” value falls from 36.77% to -14.87%.

Compared with `c1ccc(C2=NN=C(c3ccccn3)C3C4CC(C23)C2C3CC(c5ccccc53)C42)nc1` (stereo not shown) [TCMDC-138248], `COc1ccc(-c2cncc3ccc(C(=O)NCc4ccncc4)nc23)cc1` [TCMDC-125411] is higher in “% Inhibition” value: -12.71% for the first, 51.25% for the second.

First: COc1ccc(C(=O)Nc2cc(Cl)c3c(c2)C2CCCN2CC3)cc1C(F)(F)F (stereo not shown) [TCMDC-139417]
Second: CC(Oc1ccc(Cl)cc1)C(=O)Nc1cc(C(F)(F)F)ccc1N1CCOCC1 (stereo not shown) [TCMDC-125311]
The “% Inhibition” value of the first is lower: -51.32% for the first, 3.686% for the second.

Going from `COc1cc(NC(=O)/C=C/c2cc(F)cc(F)c2F)cc(OCCN2CCN(CCN3CCOCC3)CC2)c1` [TCMDC-140930] to `Cc1cc(F)ccc1[C@H]1C[C@H](N2CCOCC2)CCN1C(=O)N(C)[C@@H](C)c1cc(C(F)(F)F)cc(C(F)(F)F)c1` [TCMDC-138838], the “% Inhibition” value rises from -13.83% to 17.17%.

Going from `COc1ccc(CNc2cc(C)nc3sc4c(c23)CCC2(C4)OCCO2)cc1` [TCMDC-138981] to `COc1ccc(-c2cc3nc4c(c(NCCCn5ccnc5)n3n2)CCCC4)cc1` [TCMDC-124389], the “% Inhibition” value falls from -1.212% to -21.29%.

First: COc1ccc(-c2cncc3ccc(C(=O)NCCCn4ccnc4)nc23)cc1 [TCMDC-125412]
Second: COc1ccc(-n2nc(C)cc2C(=O)NCc2ccc(-c3c(C)noc3C)cc2)cc1 [TCMDC-133779]
The “% Inhibition” value of the first is higher: 77.43% for the first, 19.66% for the second.

Compared with `O=C(Nc1ccc(I)cc1)Nc1ccc(Cn2ncc(N3CCCNCC3)c(Cl)c2=O)cc1` [TCMDC-133322], `CN(C)CCOc1cc(NC(=O)Nc2cccc3c(-c4ccncc4)cccc23)ccc1I` [TCMDC-139143] is higher in “% Inhibition” value: -17.85% for the first, 27.84% for the second.

Compared with `CC(C)N(Cc1ccc(-c2ccc(C(F)(F)F)cc2)cc1)C(=O)Cn1c(CCc2cccc(F)c2F)cc(=O)c2ccc(CCCN3CCCCC3)cc21` [TCMDC-141581], `CCN(CC)Cc1ccc2c(=O)cc(CCc3cccc(F)c3F)n(CC(=O)N(Cc3ccc(-c4ccc(C(F)(F)F)cc4)cc3)C(C)C)c2c1` [TCMDC-141567] is lower in “% Inhibition” value: 119.6% for the first, 74.8% for the second.

Going from `Cc1cc(F)ccc1[C@H]1CNCCN1C(=O)N(C)C(C)(C)c1cc(C(F)(F)F)cc(C(F)(F)F)c1` [TCMDC-138568] to `Cc1cc(F)ccc1[C@H]1CNCCN1C(=O)N(C)[C@@H](C)c1cc(C(F)(F)F)cc(C(F)(F)F)c1` [TCMDC-138495], the “% Inhibition” value rises from 62.57% to 76.86%.

First: CCNc1cc(C(=O)N[C@@H](Cc2ccccc2)[C@H](O)CNC2CCC(C(C)(C)C)CC2)cc(N2CCCC2=O)c1 (stereo partly shown) [TCMDC-138903]
Second: CC1CCCN(C(=O)C(C)Nc2cc(Cl)ccc2N2CCOCC2)C1 (stereo not shown) [TCMDC-125110]
The “% Inhibition” value of the first is lower: 47.86% for the first, 85% for the second.

`Cc1ccnc2nc(C(=O)Nc3cc(Cl)ccc3N3CCOCC3)nn12` [TCMDC-124435] was tested, and the “% Inhibition” value was 7.323%.
